In PubChem BioAssay (NCI):
Compounds without any hit were thinned out: in the full panel of roughly 83,000, 20% have a hit.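 Each cell line was grown in a 96-well plate and treated with one concentration of compound for 48 hours. Values below 10 were considered active.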 Values without a mark were called inactive. Active and inactive are the calls of the source.

The compounds below were run on MDA-MB-468 breast (assay: NCI-60 one-dose screen, 48 h (100 = growth as untreated, 0 = no growth, -100 = all killed)). Details: 10 µM unless noted.

Compound	growth
COc1ccc2c(c1)nc(N)c1c3cccnc3cn21	13.4%
Cc1cc(N2CCN(CC(=O)Nc3ccc4c(ccn4C)c3)CC2)nc(N2CCCCCC2)n1	65.1%
COc1ccc2c(c1)OC(N)=C(C#N)C2c1ccc(F)c(F)c1 (stereo not given)	-24.4% (active)
COc1cc2ncnc(Nc3ccc(S(=O)(=O)Nc4cc(C)on4)cc3)c2cc1OCCCN1CCOCC1	103%
ClC1=C(Cl)C(Cl)=C(Cl)C1=Cc1ccc(Cl)cc1Cl	-74.9% (active)
O=C(Nc1ccc2ncsc2c1)c1csc(Nc2ccc3[nH]ncc3c2)n1	35.6%
C#COc1cccc(Nc2ncnc3cc(NC(=O)[C@@H](C)Cl)ccc23)c1	12% [6.25 µM]
CCC(=O)Oc1ccc(-c2ccccc2)cc1Br	98.4%
C=CCNCCCN1C(=O)c2ccc3c4c(ccc(c24)C1=O)C(=O)N(CCCNCC=C)C3=O	-88.5% (active)
O=C(N/N=C/C=C/c1ccc([N+](=O)[O-])o1)c1cc2ccccc2cc1O	-65% (active)
N#CCCN(NC(=O)OCc1ccccc1)C(=O)OCc1ccccc1	116%
COc1cc2ncnc(-n3ncc4cc(NC(=O)Nc5ccc(Cl)c(Cl)c5)ccc43)c2cc1OC	-70.5% (active)
CC(=O)N1N=C(c2ccc3c(c2)OCO3)CC1c1c(C)nn(-c2ccccc2)c1N(C)Cc1ccccc1 (stereo not given)	61.5%
CN(C)Cc1cc(C(C)(C)C)cc(Br)c1O	90.2%
CCN(CC)CCN1C(=O)c2c(c(C)c3c(oc4cc(O)ccc43)c2C)C1=O	96.3%
CCCCCCCCCCCCC1CCCC(C)C1 (stereo not given)	111%
CC(=O)Nc1nc2c(c(N)c1C#N)C(c1cccc(Cl)c1)C1=C(CCCC1=O)N2c1sc2c(c1C#N)CCCC2 (stereo not given)	47.7%
COc1c(C)c(C)c(OC)c2c1[nH]c(=O)c1c3cccnc3cn21	114%
CN(C)c1ccc(/C=C\c2cccc[n+]2C)cc1	4.18% (active)
C=C1C(=O)O[C@H]2[C@H]1CC/C(Cn1cc(-c3cccc(Cl)c3)nn1)=C\CC[C@@]1(C)O[C@@H]21	-66.1% (active)

Compound	growth
O=C1NC(=O)C2(CCCC2C(=O)O)N1 (stereo not given)	107%
CC(=O)c1ccc(NS(=O)(=O)c2cccc(C(=O)Nc3ccc(Br)cc3)c2)cc1	15.3% [25 µM]
Clc1ccc2c(c1)-c1ccccc1C1=NCCN12	7.52% (active)
Cc1ccc(S(=O)(=O)N2CCCC2CO)cc1 (stereo not given)	86.3%
CCn1c(Sc2nnc(NC(=O)CSC(=S)N3CCCCC3)s2)nc2c1c(=O)n(C)c(=O)n2C	98.7%
COc1cc(-c2nc(SCCC(C)C)nc(Nc3ccc(S(N)(=O)=O)cc3)c2C#N)cc(OC)c1OC	42.8%
COc1ccc2nc(-c3ccc(Cl)cc3)cc(-c3nnc(SCC(=O)Nc4ccc(/C(C)=N\O)cc4)o3)c2c1	58.4%
C/C=C/C(N)=O	101%
CCc1cc(Cl)c(OC)c(C(=O)NCC2CCCN2CC)c1O (stereo not given)	77.1%
COc1cc(C2C3=C(COC3=O)N(CCO)c3cc4c(cc32)OCO4)cc(OC)c1OC (stereo not given)	0.559% (active)
N#Cc1c(-c2ccco2)nc2c(c(-c3ccccc3)nn2-c2ccccc2)c1-c1ccc(O)cc1	92.4%
Cc1ccc(/C=C2\COc3ccc(O)cc3C2=O)cc1	91.4%
N=c1c2cc(-c3ccccc3)oc2ncn1/N=C/c1ccc(Cl)cc1	88.2%
O=[N+]([O-])c1cc(Br)c2cccc3c2c1CC3	97.3%
[2H]c1nc(=Nc2cc(NC(=O)C=C)c(N(C)CCN(C)C)cc2OC)[nH]c(-c2cn(C([2H])([2H])[2H])c3ccccc23)c1[2H]	-9.46% (active)
Cc1ccnc(Nc2ccc([N+](=O)[O-])c(NCCN3CCOCC3)n2)c1	26.3%
Cc1ccc(CNc2ccc3nc(CCC(C)C)[nH]c3c2)cc1	78.3%
CC[N+](CC)=c1cc2oc3cc(N(C)C)ccc3nc-2cc1C	-14% (active)
O=C(Nc1ccc(F)cc1)Nc1ccccc1CNc1nc(Nc2ccc(OCCN3CCCC3)cc2)ncc1Cl	-44.1% (active)
COC(=O)c1ccc2c(c1)c1c(C)c3cnccc3c(C)c1n2C	-38% (active)
